The results in this text go back to article PMC11006913.

Common to all, as to experiment: PBM; 200 nM protein, PBS
Details in all cases: dsDNA, one strand shown

The target in experiment [1] is CRX (Homo sapiens, UniProt O43186 26-111).
Experiment [2] has as its target HOXA4 (Homo sapiens, UniProt Q00056 201-287, W262R).
Experiment [3] concerns the target PRRX1 (Homo sapiens, UniProt P54821 80-166, F113S).
The target of experiment [4] is HOXA4 (Homo sapiens, UniProt Q00056 201-287, R217L).
The target of experiment [5] is CRX (Homo sapiens, UniProt O43186 26-111, E42D).
CRX (Homo sapiens, UniProt O43186 26-111, E42D), sequence (O43186 26-111 E42D): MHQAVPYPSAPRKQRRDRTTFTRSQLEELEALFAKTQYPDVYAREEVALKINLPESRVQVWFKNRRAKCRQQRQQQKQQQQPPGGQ
Experiment [6] has as its target HOXA4 (Homo sapiens, UniProt Q00056 201-287).
In experiment [7] the target is HOXA4 (Homo sapiens, UniProt Q00056 201-287, W262F).
HOXA4 (Homo sapiens, UniProt Q00056 201-287, W262F), sequence (Q00056 201-287 W262F): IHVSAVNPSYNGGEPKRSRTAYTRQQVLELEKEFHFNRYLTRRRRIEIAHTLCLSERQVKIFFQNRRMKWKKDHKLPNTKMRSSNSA
The target of experiment [8] is PRRX1 (Homo sapiens, UniProt P54821 80-166).
PRRX1 (Homo sapiens, UniProt P54821 80-166), sequence (P54821 80-166): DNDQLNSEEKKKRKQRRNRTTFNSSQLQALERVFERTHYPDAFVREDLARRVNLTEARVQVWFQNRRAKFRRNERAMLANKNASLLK
For experiment [9], the target named is HOXB9 (Homo sapiens, UniProt P17482 171-250, T197M).
HOXB9 (Homo sapiens, UniProt P17482 171-250, T197M), sequence (P17482 171-250 T197M): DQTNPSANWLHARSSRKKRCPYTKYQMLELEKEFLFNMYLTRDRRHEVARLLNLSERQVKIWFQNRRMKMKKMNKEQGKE
Experiment [10] concerns the target HOXC9 (Homo sapiens, UniProt P31274 178-260, K195R).
The target of experiment [11] is HOXA7 (Homo sapiens, UniProt P31268 116-202).
HOXA7 (Homo sapiens, UniProt P31268 116-202), sequence (P31268 116-202): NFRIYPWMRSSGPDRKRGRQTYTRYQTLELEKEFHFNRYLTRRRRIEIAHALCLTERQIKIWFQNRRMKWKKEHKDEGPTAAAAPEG
The target in experiment [12] is HOXC10 (Homo sapiens, UniProt Q9NYD6 254-340).
HOXC10 (Homo sapiens, UniProt Q9NYD6 254-340), sequence (Q9NYD6 254-340): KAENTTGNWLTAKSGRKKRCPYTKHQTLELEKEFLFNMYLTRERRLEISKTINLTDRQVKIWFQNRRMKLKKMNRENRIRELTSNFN
Experiment [13] has as its target HOXB9 (Homo sapiens, UniProt P17482 171-250).
Experiment [14] deals with HOXC9 (Homo sapiens, UniProt P31274 178-260).
HOXC9 (Homo sapiens, UniProt P31274 178-260), sequence (P31274 178-260): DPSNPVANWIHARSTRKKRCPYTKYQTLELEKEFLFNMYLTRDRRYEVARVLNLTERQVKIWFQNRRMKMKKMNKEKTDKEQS
In experiment [15] the target is HOXD13 (Homo sapiens, UniProt P35453 263-343, T313R).
HOXD13 (Homo sapiens, UniProt P35453 263-343, T313R), sequence (P35453 263-343 T313R): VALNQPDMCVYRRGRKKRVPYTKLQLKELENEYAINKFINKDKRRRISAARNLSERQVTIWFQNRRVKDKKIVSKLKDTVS
The target of experiment [16] is HOXC9 (Homo sapiens, UniProt P31274 178-260, R193K).
HOXC9 (Homo sapiens, UniProt P31274 178-260, R193K), sequence (P31274 178-260 R193K): as the sequence (P31274 178-260) above, with R16K counted along it
Experiment [17] concerns the target HOXD13 (Homo sapiens, UniProt P35453 263-343).
The target in experiment [18] is HOXC10 (Homo sapiens, UniProt Q9NYD6 254-340, K271E).
HOXC10 (Homo sapiens, UniProt Q9NYD6 254-340, K271E), sequence (Q9NYD6 254-340 K271E): as the sequence (Q9NYD6 254-340) above, with K18E counted along it
The target of experiment [19] is HOXD13 (Homo sapiens, UniProt P35453 263-343, T313A).
HOXD13 (Homo sapiens, UniProt P35453 263-343, T313A), sequence (P35453 263-343 T313A): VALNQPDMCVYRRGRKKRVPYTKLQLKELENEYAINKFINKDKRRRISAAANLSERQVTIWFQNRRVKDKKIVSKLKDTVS
For experiment [20], the target named is HOXB9 (Homo sapiens, UniProt P17482 171-250, R186Q).
HOXB9 (Homo sapiens, UniProt P17482 171-250, R186Q), sequence (P17482 171-250 R186Q): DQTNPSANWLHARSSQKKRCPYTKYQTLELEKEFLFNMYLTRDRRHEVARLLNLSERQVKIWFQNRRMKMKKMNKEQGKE
Experiment [21] addresses HOXC9 (Homo sapiens, UniProt P31274 178-260, R222W).
For experiment [22], the target named is HOXA7 (Homo sapiens, UniProt P31268 116-202, W177C).
HOXA7 (Homo sapiens, UniProt P31268 116-202, W177C), sequence (P31268 116-202 W177C): as the sequence (P31268 116-202) above, with W62C counted along it
For experiment [23], the target named is CRX (Homo sapiens, UniProt O43186 26-111, R41L).
CRX (Homo sapiens, UniProt O43186 26-111, R41L), sequence (O43186 26-111 R41L): as the sequence (O43186 26-111 E42D) above, with R16L, D17E counted along it
Experiment [24] addresses T1, VENTX (Homo sapiens, UniProt O95231 78-163, R121Q).
T1 sequence: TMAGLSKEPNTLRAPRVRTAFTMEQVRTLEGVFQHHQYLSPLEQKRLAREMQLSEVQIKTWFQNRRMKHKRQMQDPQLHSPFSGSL

Experiment [25] addresses T2, VENTX (Homo sapiens, UniProt O95231 78-163, Y115F).
T2 sequence: T1 sequence with Y38F, Q44R

For experiment [26], the target named is PITX2 (Homo sapiens, UniProt Q99697 72-157).
Experiment [27] has as its target T3, SIX6 (Homo sapiens, UniProt O95475 114-200, L167I).
T3 sequence: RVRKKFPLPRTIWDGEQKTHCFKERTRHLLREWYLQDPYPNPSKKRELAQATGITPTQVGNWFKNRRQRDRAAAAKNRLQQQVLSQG

Experiment [28] concerns the target T4, SIX6 (Homo sapiens, UniProt O95475 114-200, L143V).
T4 sequence: T3 sequence with L30V, I54L

Experiment [29] has as its target T5, SIX6 (Homo sapiens, UniProt O95475 114-200, H141N).
T5 sequence: T3 sequence with H28N, I54L

Experiment [30] has as its target T6, SIX6 (Homo sapiens, UniProt O95475 114-200, T165P).
T6 sequence: T3 sequence with T52P, I54L

Experiment [31] addresses T7, SIX6 (Homo sapiens, UniProt O95475 114-200, L167M).
T7 sequence: T3 sequence with I54M

Experiment [32] addresses T8, SIX6 (Homo sapiens, UniProt O95475 114-200, L143M).
T8 sequence: T3 sequence with L30M, I54L

In experiment [33] the target is T9, SIX6 (Homo sapiens, UniProt O95475 114-200, L143I).
T9 sequence: T3 sequence with L30I, I54L

Experiment [34] deals with T10, SIX6 (Homo sapiens, UniProt O95475 114-200, T165G).
T10 sequence: T3 sequence with T52G, I54L

Experiment [35] has as its target HOXA2 (Homo sapiens, UniProt O43364 129-215, R185T).
Experiment [36] addresses T11, SIX6 (Homo sapiens, UniProt O95475 114-200, T139Q).
T11 sequence: T3 sequence with T26Q, I54L

Experiment [37] addresses ALX3 (Homo sapiens, UniProt O95076 139-225, N203Q).
In experiment [38] the target is T12, SIX6 (Homo sapiens, UniProt O95475 114-200, T165A).
T12 sequence: T3 sequence with T52A, I54L

Experiment [39] has as its target HOXA2 (Homo sapiens, UniProt O43364 129-215, R185K).
Experiment [40] deals with T13, SIX6 (Homo sapiens, UniProt O95475 114-200, L167V).
T13 sequence: T3 sequence with I54V

The target of experiment [41] is ALX3 (Homo sapiens, UniProt O95076 139-225).
ALX3 (Homo sapiens, UniProt O95076 139-225), sequence (O95076 139-225): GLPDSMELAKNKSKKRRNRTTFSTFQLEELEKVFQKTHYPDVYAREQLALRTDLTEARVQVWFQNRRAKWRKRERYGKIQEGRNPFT
Experiment [42] addresses T14, SIX6 (Homo sapiens, UniProt O95475 114-200).
T14 sequence: T3 sequence with I54L

The target of experiment [43] is ALX3 (Homo sapiens, UniProt O95076 139-225, L168Q).
ALX3 (Homo sapiens, UniProt O95076 139-225, L168Q), sequence (O95076 139-225 L168Q): as the sequence (O95076 139-225) above, with L30Q counted along it
In experiment [44] the target is T15, SIX6 (Homo sapiens, UniProt O95475 114-200, T165I).
T15 sequence: T3 sequence with T52I, I54L

For experiment [45], the target named is ALX3 (Homo sapiens, UniProt O95076 139-225, L168V).
ALX3 (Homo sapiens, UniProt O95076 139-225, L168V), sequence (O95076 139-225 L168V): as the sequence (O95076 139-225) above, with L30V counted along it
In experiment [46] the target is HOXA2 (Homo sapiens, UniProt O43364 129-215, Y150S).
HOXA2 (Homo sapiens, UniProt O43364 129-215, Y150S), sequence (O43364 129-215 Y150S): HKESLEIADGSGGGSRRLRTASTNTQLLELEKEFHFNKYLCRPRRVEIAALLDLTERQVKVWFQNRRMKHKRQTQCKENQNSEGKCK
Experiment [47] addresses ALX3 (Homo sapiens, UniProt O95076 139-225, N203S).
Experiment [48] deals with HOXA2 (Homo sapiens, UniProt O43364 129-215).
HOXA2 (Homo sapiens, UniProt O43364 129-215), sequence (O43364 129-215): as the sequence (O43364 129-215 Y150S) above, with S22Y counted along it
Experiment [49] has as its target T16, PAX4 (Homo sapiens, UniProt O43316 9-242).
T16 sequence: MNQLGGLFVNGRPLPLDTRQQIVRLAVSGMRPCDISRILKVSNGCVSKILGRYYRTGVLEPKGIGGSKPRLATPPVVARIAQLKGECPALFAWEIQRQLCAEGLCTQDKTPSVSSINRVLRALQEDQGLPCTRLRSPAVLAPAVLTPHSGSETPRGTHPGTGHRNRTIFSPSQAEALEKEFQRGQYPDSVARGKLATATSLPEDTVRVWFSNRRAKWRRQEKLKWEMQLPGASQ

For experiment [50], the target named is T17, PAX4 (Homo sapiens, UniProt O43316 9-242, F177V).
T17 sequence: T16 sequence with F169V

Experiment [51] deals with T18, PAX4 (Homo sapiens, UniProt O43316 9-242, F177Y).
T18 sequence: T16 sequence with F169Y

Experiment [52] has as its target T19, PAX4 (Homo sapiens, UniProt O43316 9-242, R227W).
T19 sequence: T16 sequence with R219W

Positions count from the first letter of the chain named.

CRX (Homo sapiens, UniProt O43186 26-111), sequence (O43186 26-111): as the sequence (O43186 26-111 E42D) above, with D17E counted along it
HOXB9 (Homo sapiens, UniProt P17482 171-250), sequence (P17482 171-250): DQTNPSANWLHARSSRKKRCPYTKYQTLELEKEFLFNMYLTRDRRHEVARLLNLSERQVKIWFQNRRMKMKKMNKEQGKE
HOXA2 (Homo sapiens, UniProt O43364 129-215, R185T), sequence (O43364 129-215 R185T): as the sequence (O43364 129-215 Y150S) above, with S22Y, R57T counted along it
HOXD13 (Homo sapiens, UniProt P35453 263-343), sequence (P35453 263-343): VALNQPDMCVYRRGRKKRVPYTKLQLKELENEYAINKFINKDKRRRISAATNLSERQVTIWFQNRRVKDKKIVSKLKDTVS
HOXC9 (Homo sapiens, UniProt P31274 178-260, R222W), sequence (P31274 178-260 R222W): as the sequence (P31274 178-260) above, with R45W counted along it
PRRX1 (Homo sapiens, UniProt P54821 80-166, F113S), sequence (P54821 80-166 F113S): as the sequence (P54821 80-166) above, with F34S counted along it
HOXA4 (Homo sapiens, UniProt Q00056 201-287, R217L), sequence (Q00056 201-287 R217L): as the sequence (Q00056 201-287 W262F) above, with R17L, F62W counted along it
ALX3 (Homo sapiens, UniProt O95076 139-225, N203Q), sequence (O95076 139-225 N203Q): as the sequence (O95076 139-225) above, with N65Q counted along it
ALX3 (Homo sapiens, UniProt O95076 139-225, N203S), sequence (O95076 139-225 N203S): as the sequence (O95076 139-225) above, with N65S counted along it
HOXA4 (Homo sapiens, UniProt Q00056 201-287, W262R), sequence (Q00056 201-287 W262R): as the sequence (Q00056 201-287 W262F) above, with F62R counted along it
HOXC9 (Homo sapiens, UniProt P31274 178-260, K195R), sequence (P31274 178-260 K195R): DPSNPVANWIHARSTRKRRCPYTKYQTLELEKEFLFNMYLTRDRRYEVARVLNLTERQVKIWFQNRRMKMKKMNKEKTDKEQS
HOXA4 (Homo sapiens, UniProt Q00056 201-287), sequence (Q00056 201-287): as the sequence (Q00056 201-287 W262F) above, with F62W counted along it
HOXA2 (Homo sapiens, UniProt O43364 129-215, R185K), sequence (O43364 129-215 R185K): as the sequence (O43364 129-215 Y150S) above, with S22Y, R57K counted along it

GGGGCTCA: the binding signal in experiment [1] was 9.96 upbm affinity estimate (log intensity, higher = more binding, comparable within an allelic series); in [2], 9.76 upbm affinity estimate (log intensity, higher = more binding, comparable within an allelic series); in experiment [3], 9.31 upbm affinity estimate (log intensity, higher = more binding, comparable within an allelic series); in [4], 9.78 upbm affinity estimate (log intensity, higher = more binding, comparable within an allelic series); in experiment [5], 9.8 upbm affinity estimate (log intensity, higher = more binding, comparable within an allelic series); in experiment [6] it was 9.76 upbm affinity estimate (log intensity, higher = more binding, comparable within an allelic series). Also, the binding signal in experiment [7] was 9.78 upbm affinity estimate (log intensity, higher = more binding, comparable within an allelic series); in experiment [8] it was 9.52 upbm affinity estimate (log intensity, higher = more binding, comparable within an allelic series).

Take ATTTATGG: the binding signal is 10.2 upbm affinity estimate (log intensity, higher = more binding, comparable within an allelic series) in experiment [1]; 9.79 upbm affinity estimate (log intensity, higher = more binding, comparable within an allelic series) in experiment [9]; 12.7 upbm affinity estimate (log intensity, higher = more binding, comparable within an allelic series) in [10]; 10.6 upbm affinity estimate (log intensity, higher = more binding, comparable within an allelic series) in experiment [11]; 12.5 upbm affinity estimate (log intensity, higher = more binding, comparable within an allelic series) in experiment [12]; 12.1 upbm affinity estimate (log intensity, higher = more binding, comparable within an allelic series) in [13]. Also, the binding signal in experiment [5] was 9.96 upbm affinity estimate (log intensity, higher = more binding, comparable within an allelic series); in experiment [14] it was 12.9 upbm affinity estimate (log intensity, higher = more binding, comparable within an allelic series); in experiment [15], 10.8 upbm affinity estimate (log intensity, higher = more binding, comparable within an allelic series); in experiment [16], 12.8 upbm affinity estimate (log intensity, higher = more binding, comparable within an allelic series); in experiment [17], 12.1 upbm affinity estimate (log intensity, higher = more binding, comparable within an allelic series); in [18], 11.7 upbm affinity estimate (log intensity, higher = more binding, comparable within an allelic series). The binding signal in [19] is 11.8 upbm affinity estimate (log intensity, higher = more binding, comparable within an allelic series); in experiment [20] it was 11.8 upbm affinity estimate (log intensity, higher = more binding, comparable within an allelic series); in [21], 11.2 upbm affinity estimate (log intensity, higher = more binding, comparable within an allelic series); in experiment [22], 8.83 upbm affinity estimate (log intensity, higher = more binding, comparable within an allelic series); in experiment [23], 9.82 upbm affinity estimate (log intensity, higher = more binding, comparable within an allelic series).

In the case of GCAGATTA, the binding signal in [1] was 13 upbm affinity estimate (log intensity, higher = more binding, comparable within an allelic series); in experiment [24], 10.3 upbm affinity estimate (log intensity, higher = more binding, comparable within an allelic series); in experiment [25], 10.4 upbm affinity estimate (log intensity, higher = more binding, comparable within an allelic series); in experiment [5], 13 upbm affinity estimate (log intensity, higher = more binding, comparable within an allelic series); in experiment [26], 12.3 upbm affinity estimate (log intensity, higher = more binding, comparable within an allelic series).

On to CCAGGGGC, for which the binding signal in experiment [1] was 7.85 upbm affinity estimate (log intensity, higher = more binding, comparable within an allelic series); in experiment [9], 8.38 upbm affinity estimate (log intensity, higher = more binding, comparable within an allelic series); in [27], 8.79 upbm affinity estimate (log intensity, higher = more binding, comparable within an allelic series); in experiment [28] it was 8.71 upbm affinity estimate (log intensity, higher = more binding, comparable within an allelic series); in experiment [29] it was 8.85 upbm affinity estimate (log intensity, higher = more binding, comparable within an allelic series); in experiment [30], 8.79 upbm affinity estimate (log intensity, higher = more binding, comparable within an allelic series). In addition, the binding signal is 8.77 upbm affinity estimate (log intensity, higher = more binding, comparable within an allelic series) in [31]; 8.78 upbm affinity estimate (log intensity, higher = more binding, comparable within an allelic series) in experiment [32]; 8.85 upbm affinity estimate (log intensity, higher = more binding, comparable within an allelic series) in [33]; 8.91 upbm affinity estimate (log intensity, higher = more binding, comparable within an allelic series) in experiment [34]; 7.15 upbm affinity estimate (log intensity, higher = more binding, comparable within an allelic series) in experiment [35]; 8.33 upbm affinity estimate (log intensity, higher = more binding, comparable within an allelic series) in experiment [13]. Besides, the binding signal in experiment [36] is 8.83 upbm affinity estimate (log intensity, higher = more binding, comparable within an allelic series); in experiment [5], 7.94 upbm affinity estimate (log intensity, higher = more binding, comparable within an allelic series); in experiment [37], 7.67 upbm affinity estimate (log intensity, higher = more binding, comparable within an allelic series); in [38], 8.82 upbm affinity estimate (log intensity, higher = more binding, comparable within an allelic series); in experiment [39] it was 10.2 upbm affinity estimate (log intensity, higher = more binding, comparable within an allelic series); in experiment [40] it was 8.8 upbm affinity estimate (log intensity, higher = more binding, comparable within an allelic series). Moreover, the binding signal in experiment [41] is 7.59 upbm affinity estimate (log intensity, higher = more binding, comparable within an allelic series); in experiment [42] it was 8.88 upbm affinity estimate (log intensity, higher = more binding, comparable within an allelic series); in [43], 7.73 upbm affinity estimate (log intensity, higher = more binding, comparable within an allelic series); in [44], 8.84 upbm affinity estimate (log intensity, higher = more binding, comparable within an allelic series); in experiment [20] it was 8.39 upbm affinity estimate (log intensity, higher = more binding, comparable within an allelic series); in experiment [45], 7.75 upbm affinity estimate (log intensity, higher = more binding, comparable within an allelic series). For the same sequence, the binding signal in experiment [46] is 10.3 upbm affinity estimate (log intensity, higher = more binding, comparable within an allelic series); in experiment [23], 8.19 upbm affinity estimate (log intensity, higher = more binding, comparable within an allelic series); in [47] it was 7.65 upbm affinity estimate (log intensity, higher = more binding, comparable within an allelic series); in experiment [48], 7.27 upbm affinity estimate (log intensity, higher = more binding, comparable within an allelic series).

Take AATTCTGA: in experiment [1], the binding signal is 10 upbm affinity estimate (log intensity, higher = more binding, comparable within an allelic series).

AATGCTAA: the binding signal was 10.4 upbm affinity estimate (log intensity, higher = more binding, comparable within an allelic series) in experiment [1]; 10.9 upbm affinity estimate (log intensity, higher = more binding, comparable within an allelic series) in [49]; 10.3 upbm affinity estimate (log intensity, higher = more binding, comparable within an allelic series) in [5]; 10.1 upbm affinity estimate (log intensity, higher = more binding, comparable within an allelic series) in [50]; 10.2 upbm affinity estimate (log intensity, higher = more binding, comparable within an allelic series) in experiment [51]; 10.2 upbm affinity estimate (log intensity, higher = more binding, comparable within an allelic series) in experiment [52].
